PubChem BioAssay (NCATS)
Inconclusive results are not listed. Active and inactive are the calls of the source. The call rests on the fitted dose curve; in most records, active means well fitted inhibition curve with a large enough effect; inconclusive means small, poorly fitted or top-dose-only effect; inactive means no such curve, though single readings can be large or run the other way.

molecular target: Tumor susceptibility gene 101 protein (Homo sapiens) (UniProt Q99816); experiment: qHTS Assay for Iinhibitors of HIV-1 Budding by Blocking the Interaction of PTAP/TSG101: Hit Validation (AID 651600); conditions: PTAP peptide/TSG101 UEV interaction, biochemical assay; series mostly up to 57.5 µM; activity change, negative = inhibition: at the top concentration; further: nearly all actives have a fitted effect of over 70% in size
Sequence (Q99816 whole entry, looked up, the tested form may be a part): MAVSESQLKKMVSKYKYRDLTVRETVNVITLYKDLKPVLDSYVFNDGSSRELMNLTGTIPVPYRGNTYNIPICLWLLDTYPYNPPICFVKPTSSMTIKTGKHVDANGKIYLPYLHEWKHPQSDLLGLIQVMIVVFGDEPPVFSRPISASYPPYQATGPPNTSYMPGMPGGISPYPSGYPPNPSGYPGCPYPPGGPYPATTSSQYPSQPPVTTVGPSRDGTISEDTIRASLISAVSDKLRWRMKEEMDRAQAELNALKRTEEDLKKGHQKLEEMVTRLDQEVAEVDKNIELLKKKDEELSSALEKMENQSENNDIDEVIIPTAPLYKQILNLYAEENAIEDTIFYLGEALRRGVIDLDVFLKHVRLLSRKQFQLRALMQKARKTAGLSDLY
Outline: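 Fluorescence polarization binding assay: Tsg101 binding domain (10 uM) mixed with compounds and FITC-labeled PTAP peptide (50 nM) in HEPES pH 7.5, 0.15 M NaCl, 0.01% Tween 20, EDTA, TCEP; 20 min at r.t.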
On the % scale 0 is the no-effect control and ±100 the full control effect; potency means the concentration at half of the fitted maximal effect.

`c1ccc2[nH]c3cc4ncnc4cc3nc2c1` was tested. Which Potency did it give?
The Potency was 6.51 µM (active).

For `Cn1nc([N+](=O)[O-])c(C(C#N)c2nc3ccccc3n2C)c(Cl)c1=O` (centres undefined), which “activity change, negative = inhibition” value is on record?
Its value is -4.38% (inactive).

Which “activity change, negative = inhibition” value does the source give for `CC(=O)Nc1ccc(S(=O)(=O)Nc2nc3n(n2)C(c2ccccc2)C=C(c2ccc(Cl)cc2)N3)cc1` (centres undefined) here?
The value was 0.553% (inactive).

`Cc1ccc(CSc2nnc3c(n2)OC2(Nc4ccccc4-3)C(=O)Nc3ccc(F)cc32)cc1` (centres undefined) was tested. Which “activity change, negative = inhibition” value did it give?
The value was -4.93% (inactive).

For `CC1=CC(=C(C#N)c2nc3ccccc3s2)C=C(C)N1CC1CCCO1` (centres undefined), which Potency is on record?
The Potency was 16.3 µM (active).

How did the “activity change, negative = inhibition” value turn out when `Oc1c(C=Nc2ccccc2)sc2ccccc12` was run?
Its value is -4.91% (inactive).

`O=C1NC(c2ccco2)Nc2sc3c(c21)CCN(Cc1ccccc1)C3` (centres undefined) was tested. Which “activity change, negative = inhibition” value did it give?
Its value is 10.5% (inactive).

How did the “activity change, negative = inhibition” value turn out when `O=C1c2ccccc2S(=O)(=O)c2cc(N3CCN(C(=O)c4ccccc4)CC3)ccc21` was run?
The value was -20.7% (inactive).

`C#CCn1cc(C=C2C(=O)c3ccccc3C2=O)c2ccccc21` was tested. Which “activity change, negative = inhibition” value did it give?
The value was -13.4% (inactive).

How did the “activity change, negative = inhibition” value turn out when `O=[N+]([O-])c1ccc(-c2cn3nc(-c4ccccc4)c(-c4ccccc4)nc3n2)cc1` was run?
The value was -4.2% (inactive).

Which “activity change, negative = inhibition” value does the source give for `CCN(C(=O)c1sc2nc3n(c(=O)c2c1C)CCCC3)c1ccccc1F` here?
Its value is 1.87% (inactive).

Which Potency does the source give for `COc1cccc2c1C(=O)c1c(O)c3c(c(O)c1C2=O)CC(O)(C(C)=O)CC3OC1CC(O)C(O)C(C)O1` (centres undefined) here?
Its Potency is 13 µM (active).

How did the Potency turn out when `Cc1ccc(NC(=O)/C(C#N)=C(\N)C(Cl)(Cl)Cl)nc1` was run?
The Potency was 18.3 µM (active).

For `c1ccc2c(c1)CCCN2Cc1nnnn1CC1CCCO1` (centres undefined), which “activity change, negative = inhibition” value is on record?
The value was -24.7% (inactive).

With `Cc1cccc(N=Nc2c(O)[nH]c3ccc(F)cc23)c1` as the molecule, how does the “activity change, negative = inhibition” value read?
The value was -2.45% (inactive).

`COCCNC(=S)N/N=C/c1c2ccccc2cc2ccccc12` was tested. Which “activity change, negative = inhibition” value did it give?
The value was 8.48% (inactive).

For `CC1CC(C)CN(C(=O)c2ccc3c(c2NCCO)C(=O)c2ccccc2C3=O)C1` (centres undefined), which “activity change, negative = inhibition” value is on record?
The value was -24.5% (inactive).

`CCN(CC)C(=O)CSc1nnc2nnc3cc(OC)ccc3n12` was tested. Which Potency did it give?
Its Potency is 29.1 µM (active).

How did the “activity change, negative = inhibition” value turn out when `O=[N+]([O-])c1ccc(-c2ccc(/C=N/Nc3nc(N4CCCC4)nc(N4CCCC4)n3)o2)cc1` was run?
Its value is 7.22% (inactive).

Which “activity change, negative = inhibition” value does the source give for `CN1c2ccc(C=O)c3c(C=O)ccc(c23)N(C)C1(C)C` here?
The value was 10.5% (inactive).

How did the Potency turn out when `CCN(CC)c1ccc2c(-c3ccc(S(=O)(=O)O)cc3S(=O)(=O)[O-])c3ccc(=[N+](CC)CC)cc-3oc2c1` was run?
The Potency was 11.6 µM (active).

For `Cn1c(=O)c(Nc2ccc(Cl)cc2)c2c3c(cccc31)C(=O)c1ccccc1-2`, which Potency is on record?
Its Potency is 10.3 µM (active).

With `COc1ccc(NC(=O)c2nc(-c3ccc(C)cc3)n3c2CCCCC3)cc1` as the molecule, how does the “activity change, negative = inhibition” value read?
The value was -6.7% (inactive).

`CCN(CC)C(=O)[C@H]1CC(CC(=O)NCc2cccc(C(F)(F)F)c2)C(=O)N2CCc3c([nH]c4ccc(OC)cc34)[C@]12C` (some centres undefined) was tested. Which “activity change, negative = inhibition” value did it give?
The value was -1.5% (inactive).

How did the “activity change, negative = inhibition” value turn out when `CCc1cc(C(=O)OC)c(NC(=O)CC2Nc3cc(C)c(C)cc3NC2=O)s1` (centres undefined) was run?
The value was 5.17% (inactive).

With `CCOC(=O)C1Nc2ccccc2C2C(O)C(O)CC12` (centres undefined) as the molecule, how does the “activity change, negative = inhibition” value read?
Its value is -18.1% (inactive).

How did the “activity change, negative = inhibition” value turn out when `O=C(NCc1cccc(F)c1)c1cccc2c1C(=O)c1ccc(N3CCCC3)cc1S2(=O)=O` was run?
Its value is -8.13% (inactive).

With `CC(C)(C)C(=O)c1sc2nc(-c3cccs3)cc(C(F)(F)F)c2c1N` as the molecule, how does the “activity change, negative = inhibition” value read?
The value was 11.5% (inactive).

Which “activity change, negative = inhibition” value does the source give for `COc1ccc(N(C(=O)c2snc(C(N)=O)c2N)C(C(=O)NC2CCCC2)c2ccc3ncccc3c2)cc1` (centres undefined) here?
The value was 5.83% (inactive).

For `COc1ccc(C2C(C(=O)c3cccs3)=C(O)C(=O)N2c2nncs2)cc1` (centres undefined), which Potency is on record?
The Potency was 20.6 µM (active).

`COc1ccc(OC)c2cc3ccccc3cc12` was tested. Which Potency did it give?
Its Potency is 32.6 µM (active).

`CC(=O)c1ccc(N2C(=O)C3C(C2=O)C(C(=O)c2ccc(Cl)cc2)N2CCCC32)cc1` (centres undefined) was tested. Which “activity change, negative = inhibition” value did it give?
The value was -21.7% (inactive).

With `Cc1ccccc1N1C(=O)c2cccc3c(N(C)CCO)ccc(c23)C1=O` as the molecule, how does the Potency read?
Its Potency is 13 µM (active).

How did the “activity change, negative = inhibition” value turn out when `N#Cc1c(C#N)c(O)c2ccccc2c1O` was run?
The value was -14.3% (inactive).

With `O=C(OCCN1C(=O)c2cccc3c(N4CCOCC4)ccc(c23)C1=O)c1ccc(Cl)cc1` as the molecule, how does the Potency read?
The Potency was 18.3 µM (active).

`Cc1cc(C)n2nc3nc4c(cc3c2n1)CCCC4` was tested. Which “activity change, negative = inhibition” value did it give?
The value was -6.06% (inactive).

`O=C(C1=C(O)C(=O)N(c2nccs2)C1c1ccccc1)c1cc2ccccc2o1` (centres undefined) was tested. Which Potency did it give?
The Potency was 5.17 µM (active).

With `Cc1cc[n+](-c2[nH]c(=O)sc2/C=N/N=C(\[O-])c2ccccc2)cc1C` as the molecule, how does the Potency read?
The Potency was 10.3 µM (active).

With `Cc1ccc(C2C=C(c3ccc(Cl)cc3)Nc3nc(NS(=O)(=O)c4ccccc4)nn32)cc1` (centres undefined) as the molecule, how does the “activity change, negative = inhibition” value read?
The value was -9.68% (inactive).
